Experimental data as given in PubChem BioAssay.
Where “and” joins values, the source holds several entries; their conditions need not be identical. Identical values can stand only once. Some structures have more than one record in an assay (separate samples or runs), and their calls can disagree. Calls of active or inactive are those of the source. No stated cut-off is given here; in the data, active means fold change permeability below about 0.7 or above about 1.3; inactive means in between.

Experiment: modulators of brain endothelial barrier permeability, primary screen, cell-based, FITC-avidin fluorescence, HTS (AID 1963498); further: test concentration not given here
Conditions: actives lie on both sides

Fold change permeability, inactive:
CCCNC(=O)Nc1ccc(Oc2ncnc3cc(OC)c(OC)cc23)cc1Cl 1.1
O=C(O)C1=CCCN(CCON=C(c2ccccc2)c2ccccc2)C1 1.1
NC(=O)c1ccc(OCCCN2C[C@H]3CCC[C@H]3C2)cc1 0.8
c1cnc(N2CCN(Cc3ccc4c(c3)OCO4)CC2)nc1 1
CCCC(C(=O)OCCN(CC)CC)(c1ccccc1)c1ccccc1 1.2
O=c1[nH]c2cc([N+](=O)[O-])c([N+](=O)[O-])cc2[nH]c1=O 1.2
N=C(N)c1ccccc1 0.9
CC(=O)C1=C(C)N(c2cccc(C(F)(F)F)c2)C(=O)N[C@@H]1c1ccc(C#N)nc1 1.1

Fold change permeability, […] (active) and 1.1 (inactive):
O=C1NC(=O)C(c2ccccc2)(c2ccccc2)N1

Fold change permeability, active:
O=c1c2ccccc2[nH]c(=S)n1CCN1CCC(=C(c2ccc(F)cc2)c2ccc(F)cc2)CC1 1.6
O=C(NCc1ccc(F)cc1)C1CCN(S(=O)(=O)c2cc(Cl)cc(Cl)c2)CC1 1.5
Oc1ccc2c(c1)OC[C@]1(O)Cc3cc(O)c(O)cc3[C@H]21 1.7
C[C@H](N[C@@H](CCc1ccccc1)C(=O)O)C(=O)N1CCC[C@H]1C(=O)O 0.6
N[C@H](CCCP(=O)(O)O)C(=O)O 1.3
C[n+]1cc2c3c(ccc2c2ccc4cc5c(cc4c21)OCO5)OCO3 2.1
O=C(O)c1ccc(-c2c[nH]c3ncc(-c4ccccc4)cc23)cc1C1CCCC1 1.4
